# Measured values published in PubChem BioAssay.
# Records with an inconclusive call do not appear. The source made the active and inactive calls.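 The calls were made as follows, unless noted: active = cell viability at or below a set limit in both duplicate runs, the limit being the all-compound median minus 4 SD (cut at about 23% in these data, passing the limit was not always enough); inconclusive = no clear call, values can overlap the other calls; inactive = the rest.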
# Legend:
# [1] = reducers of endogenous Her2 protein level, primary screen, SKBR3 breast tumor cells, AlphaScreen, ATP viability (AID 461;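 active = Her2 level under about 52% in both replicate screens, with viability over 70% of control, limit read from the data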;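 as to Her2 level: lower value means less Her2 protein in the cells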;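 as to viability: percent of carrier control wells set as 100% viability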); details: 18-24 h, measured here: SKBR3 viability, ATP luminescence, at 10 µM
# [2] = target: Receptor tyrosine-protein kinase erbB-2 (Homo sapiens) (UniProt P04626); assay: as above; details: 18-24 h, at 10 µM, stronger effect = lower value
# [3] = SK-BR-3 cell growth inhibitors, pilot screen, 24 h, human (AID 572;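 active = viability at or below 10% of carrier control in both of two separate runs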;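 also: compound exposure lasted between 18 and 24 h rather than exactly 24 h; 100% = carrier-treated control wells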); details: SK-BR-3 viability, CellTiter-Glo luminescence, at 10 µM, stronger effect = lower value
# [4] = HUVEC growth inhibition – cell-based, human, primary screen (AID 575;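 active = viability at or below 30% in both replicate assays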;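 also: 100% = median of untreated cell wells with 0.1% DMSO on each plate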); details: HUVEC proliferation, CellTiter-Glo luminescence, 72 h; at 10 µM; stronger effect = lower value
# [5] = growth inhibitors of H69AR lung tumor, primary screen, human, duplicate replicates (AID 580;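 active = viability at or under a set limit in both replicates, limit being median viability minus 3 SD, cut at about 48% in these data, passing the limit was not always enough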;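 also: 100% = mean luminescence of untreated wells and 0% = no signal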); details: H69AR lung tumor cells viability, ATP luminescence, 72 h; at 10 µM; stronger effect = lower value
# [6] = reversal of MRP1-mediated doxorubicin resistance, pilot screen, H69AR cells, doxorubicin co-treatment (AID 601;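 active = viability loss from added drug above about 55%, and viability with drug at most 40%, in both replicates, limit read from the data, passing the limit was not always enough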); details: CellTiter-Glo, 72 h, at 10 µM; for differential viability (reversal): stronger effect = higher value
# [7] = 384-well plate pilot, post-Golgi transport modulator project, inhibition of yeast transport mutant growth (AID 636; in the data active = inhibition above about 31%); details: absorbance 615 nm, about 18 h, stronger effect = higher value
# [8] = growth suppression of yeast trafficking mutant, preliminary HTS, modulators of trafficking downstream of Golgi apparatus project, 1536-format plate, OD 615 nm (AID 637; in the data active = inhibition above about 30%); details: yeast transport mutant growth, absorbance 615 nm, 18 h; stronger effect = higher value
# [9] = OD615 S. cerevisiae growth inhibition, permissive medium, pilot counter-assay, permissive growth control for S. cerevisiae lifespan shortening project (AID 705;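 active = growth inhibition above 25% in both replicates, a cutoff set 3 SD above the mean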); details: OD615, 24 h, at 10 µM, stronger effect = higher value
# [10] = Restrictive medium S. cerevisiae growth inhibition, OD615, pilot screen of yeast lifespan reduction project, restrictive growth control (AID 706;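 active = growth inhibition above a set limit, 3 SD over mean compound inhibition, in both replicates, cut at about 43% in these data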;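 also: modified DeaD lifespan yeast strain shifted to restrictive glucose medium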); details: OD615, 48 h, at 10 µM, stronger effect = higher value
# [11] = viability gain of MRP-1-high H69AR cells under doxorubicin, pilot screen, MRP-1 activator project, CellTiter-Glo, duplicate (AID 807;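 active = viability increase at or above a cutoff of the median across tested compounds plus 3 SD, cut at about 8.5% in these data, passing the limit was not always enough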;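 also: compound pretreatment 18-22 h then 72 h combined with doxorubicin; 0% = doxorubicin alone and 100% = vehicle without doxorubicin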); details: H69AR viability with doxorubicin, CellTiter-Glo luminescence; at 10 µM; stronger effect = higher value
# [12] = growth suppression of beta-catenin knockout HCT116, pilot screen, human colon tumor cells (AID 823); details: CellTiter-Glo, 60 h, at 10 µM, stronger effect = lower value;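 also: 0% = wells killed by 20 µM Hyamine and 100% = untreated DMSO cell wells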
# [13] = growth suppression of PTEN-deleted HCT116, pilot screen, cell-based, HCT116 clonal line, CellTiter-Glo (AID 824;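 active = viability at or below 27.92% in each of two runs, the all-compound median minus 4 SD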;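 also: 0% = 20 µM Hyamine control and 100% = vehicle cell control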); details: 60 h, at 10 µM, stronger effect = lower value
# [14] = inhibitors of the yeast RAM network, pilot screen, dse1pr::URA3 reporter, 5-FOA selection (AID 869;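 active = inhibition over a set limit, the all-compound mean plus 3 SD, in both replicate runs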;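 also: 0% = DMSO wells with no growth and 100% = 10 µM 1-NA-PP1 with full growth; RAM network block rescues cells from 5-FOA so hits raise OD615 growth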); details: S. cerevisiae dse1pr::URA3 5-FOA growth, OD615, 2 d; at 10 µM; stronger effect = higher value; strain carries analog-sensitive mutant Cbk1 kinase
# [15] = RAM signaling pathway blockade in yeast – S. cerevisiae, Pdr1DBD-CYC8 efflux-inhibited sensitized strain, primary screen (AID 1298;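 active = RAM network inhibition above 8.4% in each of two replicates, 3 SD over the compound average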;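 also: 0% = DMSO untreated cells without growth and 100% = 10 µM 1-NA-PP1 full growth; higher means more yeast growth rescued from 5-FOA killing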); details: S. cerevisiae cbk1-as DSE1-URA3 strain, 5-FOA growth OD615, 2 d; at 50 µM; stronger effect = higher value
# [16] = H69AR cells + 2 uM doxorubicin, measured here: viability with 2 uM doxorubicin, stronger effect = lower value
# [17] = H69AR cells, compound alone cytotoxicity
# Chain of Receptor tyrosine-protein kinase erbB-2 (Homo sapiens) (P04626 whole entry, looked up): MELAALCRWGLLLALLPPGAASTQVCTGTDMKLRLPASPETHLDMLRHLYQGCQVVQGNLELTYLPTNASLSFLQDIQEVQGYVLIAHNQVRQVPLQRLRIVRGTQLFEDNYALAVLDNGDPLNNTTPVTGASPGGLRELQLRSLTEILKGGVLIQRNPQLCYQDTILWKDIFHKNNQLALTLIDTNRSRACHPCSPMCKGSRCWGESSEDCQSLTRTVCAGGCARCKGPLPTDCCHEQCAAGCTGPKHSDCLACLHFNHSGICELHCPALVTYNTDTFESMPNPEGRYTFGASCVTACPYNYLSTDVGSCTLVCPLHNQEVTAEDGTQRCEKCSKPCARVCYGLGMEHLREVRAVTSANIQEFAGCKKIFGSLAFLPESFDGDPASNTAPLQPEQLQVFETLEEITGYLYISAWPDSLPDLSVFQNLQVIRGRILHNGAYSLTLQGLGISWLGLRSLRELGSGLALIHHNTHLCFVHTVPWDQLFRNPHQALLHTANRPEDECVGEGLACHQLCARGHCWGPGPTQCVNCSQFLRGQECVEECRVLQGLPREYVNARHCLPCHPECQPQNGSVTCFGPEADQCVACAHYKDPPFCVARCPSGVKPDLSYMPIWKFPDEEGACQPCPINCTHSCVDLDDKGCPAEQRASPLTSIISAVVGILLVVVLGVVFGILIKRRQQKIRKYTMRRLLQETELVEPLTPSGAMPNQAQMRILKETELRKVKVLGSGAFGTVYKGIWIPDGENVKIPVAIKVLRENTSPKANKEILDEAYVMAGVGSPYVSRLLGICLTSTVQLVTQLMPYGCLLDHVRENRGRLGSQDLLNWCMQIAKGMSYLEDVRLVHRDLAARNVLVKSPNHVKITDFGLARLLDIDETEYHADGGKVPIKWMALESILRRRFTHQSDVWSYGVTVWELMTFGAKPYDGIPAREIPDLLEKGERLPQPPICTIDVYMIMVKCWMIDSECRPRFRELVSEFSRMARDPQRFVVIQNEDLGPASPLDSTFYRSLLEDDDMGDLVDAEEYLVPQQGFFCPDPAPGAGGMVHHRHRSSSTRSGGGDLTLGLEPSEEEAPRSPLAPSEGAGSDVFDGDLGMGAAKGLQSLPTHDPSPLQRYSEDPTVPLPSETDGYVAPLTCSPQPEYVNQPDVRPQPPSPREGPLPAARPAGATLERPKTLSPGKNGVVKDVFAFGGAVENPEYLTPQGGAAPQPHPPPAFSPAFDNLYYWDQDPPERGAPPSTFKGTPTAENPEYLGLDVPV
SMILES,viability [1] [%],Her2 level [2],viability [3],viability [4],viability [5],differential viability (reversal) ([6]; H69AR cells + 2 uM doxorubicin),"viability [6, 16] [%]","viability [6, 17] [%]",inhibition [7],inhibition [8],growth inhibition [9],growth inhibition [10],viability increase [11],viability [12],viability [13],inhibition [14],RAM network inhibition [15]
COC(=O)c1sc(NC(=O)COc2ccccc2OC)nc1C,99.5,90% (inactive),99.5% (inactive),99.8% (inactive),95.1% (inactive),11.6% (inactive),83.5,95.1,-6.22% (inactive),-4% (inactive),-1.71% (inactive),-0.995% (inactive),-1.51% (inactive),102% (inactive),101% (inactive),1.06% (inactive),9% (inactive)
CCN1CCN(C(=O)Cn2ncc3ccsc3c2=O)CC1,101,110% (inactive),101% (inactive),89.8% (inactive),97% (inactive),4.04% (inactive),93,97,-3.73% (inactive),0.5% (inactive),-0.535% (inactive),2.34% (inactive),1.63% (inactive),105% (inactive),101% (inactive),1.72% (inactive),0.51% (inactive)
Cc1ccc(C)c2[nH]c(=O)c(CCNC(=O)c3ccc(S(=O)(=O)N(C)C)cc3)cc12,121,114% (inactive),121% (inactive),88.1% (inactive),82.3% (inactive),-1.57% (inactive),83.9,82.3,-4.13% (inactive),-4% (inactive),-2.9% (inactive),-22.2% (inactive),-4.33% (inactive),93.2% (inactive),81.5% (inactive),2.99% (inactive),3.23% (inactive)
CC(=O)c1ccc(NC(=O)C2CCN(S(=O)(=O)c3cccc4cccnc34)CC2)cc1,97.5,117% (inactive),97.5% (inactive),100% (inactive),84.3% (inactive),-5.16% (inactive),89.4,84.3,-2.67% (inactive),-5% (inactive),-5.1% (inactive),-5.57% (inactive),-1.12% (inactive),107% (inactive),99.8% (inactive),1.35% (inactive),8.91% (inactive)
CCOc1ccc(-c2nnc(SCC(=O)N3CCN(c4ccccc4)CC3)o2)cc1,103,96% (inactive),103% (inactive),99.5% (inactive),86.5% (inactive),-2.04% (inactive),88.5,86.5,-3.73% (inactive),-3.28% (inactive),-3.14% (inactive),2.85% (inactive),-0.66% (inactive),102% (inactive),97.3% (inactive),2.71% (inactive),3.72% (inactive)
Cc1c(C#N)c2ncnc(-c3ccccc3)c2n1-c1ccccc1,106,101% (inactive),106% (inactive),85.5% (inactive),71.8% (inactive),52.5% (inactive),19.3,71.8,-3.64% (inactive),-4.92% (inactive),-10.9% (inactive),-15.3% (inactive),-5.64% (inactive),91% (inactive),85.9% (inactive),0.395% (inactive),5.06% (inactive)
Cc1nn(C(=O)c2ccoc2C)c(N)c1-c1ccccc1,101,88.5% (inactive),101% (inactive),85.9% (inactive),92.1% (inactive),12.6% (inactive),79.5,92.1,-6.27% (inactive),-2.33% (inactive),13% (inactive),10.9% (inactive),2.64% (inactive),78.8% (inactive),84.3% (inactive),1.68% (inactive),7.07% (inactive)
COc1ccc(OCC(=O)N2CC3(C)CC2CC(C)(C)C3)cc1 (centres undefined),96,84% (inactive),96% (inactive),108% (inactive),99.8% (inactive),17% (inactive),82.8,99.8,-3.2% (inactive),-2.9% (inactive),-9.87% (inactive),-0.89% (inactive),0.69% (inactive),97.9% (inactive),92% (inactive),1.06% (inactive),1.07% (inactive)
Cc1nc2c(-c3ccc(F)cc3)c(C)nn2c(C)c1CCC(=O)NC(C)CCc1ccco1 (centres undefined),102,59% (inactive),102% (inactive),63.1% (inactive),91.2% (inactive),10.4% (inactive),80.9,91.2,-0.64% (inactive),7.83% (inactive),2.17% (inactive),-4.76% (inactive),-1.56% (inactive),75% (inactive),82.3% (inactive),0.865% (inactive),1.03% (inactive)
CCN(CC)C(=O)C1CCCN(c2ncnc3c2cnn3-c2ccc(Cl)cc2)C1 (centres undefined),94.5,96.5% (inactive),94.5% (inactive),49.2% (inactive),86.1% (inactive),2.38% (inactive),83.7,86.1,-4.4% (inactive),-2.17% (inactive),-7.13% (inactive),5.38% (inactive),3.1% (inactive),66% (inactive),69.7% (inactive),0.62% (inactive),-2.04% (inactive)
CCCCn1c(CN2CCN(c3ccc(F)cc3)CC2)nc2c1c(=O)n(C)c(=O)n2C,98,93% (inactive),98% (inactive),66.9% (inactive),95.5% (inactive),-3.86% (inactive),99.3,95.5,-3.33% (inactive),-5.74% (inactive),-8.42% (inactive),-1.05% (inactive),-0.4% (inactive),80.3% (inactive),85.8% (inactive),1.07% (inactive),3.49% (inactive)
CCOC(=O)N1CCC(NC(=O)c2cc3c(=O)n(C)c4ccccc4c3n2C)CC1,88,94% (inactive),88% (inactive),71.3% (inactive),73.1% (inactive),-4.2% (inactive),77.3,73.1,-2.67% (inactive),-1.17% (inactive),-11.7% (inactive),-13% (inactive),-3.46% (inactive),80.2% (inactive),84.5% (inactive),2.96% (inactive),9.59% (inactive)
